Screens (PubChem)
Only some compounds are listed: those with a hit (about 4.8% of all), similar ones and a draw of the others.
D3 antag: D3 dopamine receptor (human) antagonism. max response, negative = inhibition, %. D3R cells, DiscoveRx beta-arrestin luminescence, antagonist mode; stronger effect = lower value. 2.5% of 360,000 active. AID 652054; in the data active means max response below about -50%; inconclusive means no clear call, values can overlap the other calls; further: on the % scale 0 is the no-effect control and ±100 the full control effect
Target sequence (P35462 whole entry, looked up): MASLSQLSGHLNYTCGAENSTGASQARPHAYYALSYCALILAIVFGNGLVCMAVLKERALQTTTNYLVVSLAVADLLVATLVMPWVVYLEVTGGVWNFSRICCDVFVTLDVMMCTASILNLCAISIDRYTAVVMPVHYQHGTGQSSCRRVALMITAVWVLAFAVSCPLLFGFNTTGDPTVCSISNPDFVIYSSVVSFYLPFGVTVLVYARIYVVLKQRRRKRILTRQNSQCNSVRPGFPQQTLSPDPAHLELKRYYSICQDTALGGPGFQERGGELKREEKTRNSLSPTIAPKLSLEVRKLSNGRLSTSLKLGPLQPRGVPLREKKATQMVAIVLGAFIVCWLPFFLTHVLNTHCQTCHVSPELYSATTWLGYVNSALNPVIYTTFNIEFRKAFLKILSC
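Cells plated overnight at 1500 cells/well, then exposed to library compounds with dopamine controls for 90 minutes at 37 degrees C. DiscoveRx reagent added for 30–60 minutes at room temperature; luminescence read, quantitative HTS format.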
ATXN viability: reduces viability in counter-screen for ATXN expression inhibitors; 0.49% of 400,000 active; Potency, µM (highest dose often 56.7 µM), most hits filed as cytotoxic; S2 cells (HEK-293 line with an ATXN2-luciferase reporter) viability, CellTiter-Fluor protease fluorescence, 24 h; further: potency means the concentration at half of the fitted maximal effect; nearly all actives have a fitted effect of over 40% in size
HepG2 viability: counter-screen for TGF-b inhibitors: cytotoxicity in HepG2 cells; Potency, µM (series often up to 46.1 µM), inactives show top-dose activity change, negative = cytotoxicity, usual class: cytotoxic; 0.76% of 410,000 active; HepG2 CAGA-GFP viability, ATP luminescence, 18 h; further: potency means the concentration at half of the fitted maximal effect
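CellTiter-Glo luminescence gave cytotoxicity after 18 hours at 37 degrees C. The cells were HepG2 CAGA-GFP in 1% FBS DMEM, stimulated with 500 pg/mL TGF-beta after compound addition. %Activity was normalised to no-cell wells (complete cell-killing) and DMSO (no toxicity), and curves were fitted and classified.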
TGFb inhibitor: inhibitors of TGF-b signaling. HepG2 CAGA-GFP TGF-b/SMAD3 reporter, GFP fluorescence, 18 h; TGF-beta stimulated, 500 pg/mL final. Potency, µM (series often up to 46.1 µM), inactives show at the highest dose activity, negative = inhibition, most hits filed as inhibitors. 1.2% of 410,000 active. AID 588855; further: potency means the concentration at half of the fitted maximal effect; on the % scale 0 is the no-effect control and ±100 the full control effect; nearly all actives have a fitted effect of over 65% in size
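Read-out: total well GFP (ex488/em500-530) summed from mean per-cell fluorescence. Cells: HEPG2 CAGA-GFP, 1% FBS DMEM, 18 h at 37 degrees C with 500 pg/mL final TGF-beta. Unstimulated wells served as the full-inhibition control; stimulated DMSO wells = 0%.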
ATXN2 expr inh: reduces ATXN2 reporter expression in HEK-293 cells. Potency, µM (doses to about 57 µM), inactives show at the highest dose activity change, negative = inhibition, usual class: inhibitors. 0.72% of 360,000 active. HEK-293 ATXN2-luciferase reporter, luminescence, 24 h; further: potency means the concentration at half of the fitted maximal effect; on the % scale 0 is the no-effect control and ±100 the full control effect; nearly all actives have a fitted effect of over 55% in size
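qHTS (up to 57 uM final) was run with 24 h compound exposure of reporter cells at 37 °C. Each well was multiplexed: SteadyGlo luminescence measured ATXN2-luciferase expression after a fluorogenic Gly-Phe-AFC viability readout (25 uM final).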
DRD3 agonist: agonists of human D3 dopamine receptor. P35462. D3R DiscoveRx beta-arrestin cells, luminescence, 90 min. max activation, %. 0.58% of 410,000 active. AID 652048; in the data active means max activation above about 30%; further: 0% is about no effect
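Cells at 1500/well, incubated overnight, then treated with pinned compounds (dopamine as control) for 90 min at 37 degrees C. DiscoveRx reagent added for 30 - 60 minutes at room temperature; luminescence read.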
Numbers without * were called inactive; i = inactive; ? = inconclusive; . = not tested or not shown. Unless noted, the call rests on the fitted dose curve; in most records, active means well fitted curve in the direction sought with a large enough effect; inconclusive means small, poorly fitted or top-dose-only effect, or another doubt; inactive means no such curve, though single readings can be large; an effect the other way counts as inactive or inconclusive.

SMILES | D3 antag | ATXN viability | HepG2 viability | TGFb inhibitor | ATXN2 expr inh | DRD3 agonist
Cc1cccc(/C=N\Nc2cn[nH]c(=O)c2Cl)c1 | -82* | i | -94% | -17% | 112% | -3
O=C1NC[C@@H](CCCCN2C[C@H](Cc3ccccc3)N(CC3CCCCC3)C(=O)C2=O)N(Cc2ccccc2)C1=O | -3 | ? | . | . | 3% | -4
Cn1c(=O)c2cc(NC(=O)Cc3cccc4ccccc34)ccc2n1-c1ccccc1 | -7 | i | 4% | 11% | -8% | -12
CC(=O)Nc1ccc(S(=O)(=O)N2CCC(n3c(C(F)(F)F)nc4cccnc43)CC2)cc1 | . | i | -1% | 19% | -4% | 5
C=CCn1cc(CN2CCC(C(=O)Nc3cccc(-c4cccc(Cl)c4)c3)CC2)c(C)n1 | -11 | ? | 16µM* | ? | . | -5
Cc1oc2ncn(C)c(=O)c2c1C(=O)NCCCN(Cc1ccccc1)C(C)C | . | i | 0% | 5% | 10% | 5
Cc1cnc(SCC2CCCO2)nc1C1CCCN(Cc2nc(-c3ccccc3)cs2)C1 (configuration not stated) | . | i | . | . | . | .
CCN1C(=O)c2ccccc2S(=O)(=O)c2ccc(C(=O)NCc3ccccc3OC)cc21 | . | i | -12% | -17% | 5% | 4
NC(=O)CC(NC(=O)Cc1ccc(Br)cc1)c1ccc(NC2CCCC2)c([N+](=O)[O-])c1 (configuration not stated) | -21 | ? | 4% | 14% | 8.9µM* | -7
C[C@@H]1CN([C@@H](C)CO)S(=O)(=O)c2ccc(Br)cc2O[C@H]1CN(C)C(=O)C1CCCCC1 | -13 | ? | 22% | -4% | -18% | -4
CCOC(=O)CSc1nnc([C@H](Cc2ccccc2)NC(=O)OC(C)(C)C)o1 | ? | i | -4% | -1% | 7% | -2
CC(=O)c1cccc(Nc2nc(-c3ccccc3)nc3ccccc23)c1 | 8 | . | 3% | -4% | -9% | -3
Cc1cccc(NC(=O)c2c(NC(=O)C(F)(F)F)sc3c2CCCCC3)c1 | . | . | -111% | 1.6µM* | . | 15
Cn1cnc(S(=O)(=O)N2CCC(C(=O)Nc3ccc(Cl)c(C(F)(F)F)c3)CC2)c1 | . | . | -5% | 1% | . | 10
Cc1ccc(CNC(=O)c2c(Nc3c(C)cccc3C)sc(C(=O)c3ccccc3)c2N)cc1 | . | . | -60% | 13µM* | ? | 9
c1ccc2c(Oc3nc(Nc4ccc(N5CCOCC5)cc4)c4ncn(C5CCCCC5)c4n3)cccc2c1 | . | . | . | . | -16% | .
CCn1c(CN2CCOCC2)nc2cc(NC(=O)c3cc(OC)c(OC)c(OC)c3)ccc21 | . | i | -15% | -14% | 8% | -9
CCc1ccc2c(c1)C1(NN=C(c3ccc(C)cc3)S1)C(=O)N2 (configuration not stated) | -94* | ? | -95% | 16µM* | ? | -2
COc1ccc2c(c1)c1c(c(=O)n(Cc3ccccc3)c(=O)n1CC(=O)NCc1ccccc1Cl)n2C | . | i | -18% | -6% | 13% | 7
O=C(CCC(=O)c1cccs1)NNC(=O)c1ccccc1Cl | -4 | i | -2% | -20% | 4% | 8
O=C1NC(Cc2ccccc2)c2nc3cc(F)c(F)cc3c(=O)n2-c2cc3ccccc3cc21 (configuration not stated) | -8 | ? | -21% | -2% | -32% | -8
O=C1C2CCCCN2C(=O)N1CCCCN1CCN(c2ccccc2Oc2ccccc2)CC1 (configuration not stated) | -104* | i | -40% | -27% | ? | -22
CCOC(=O)/C(=C\c1ccc(OC)c(OC)c1)C(=O)c1cccnc1 | -50* | i | -20% | -11% | -13% | -18
CC1CCCN(CC(O)COc2ccc(-c3ccccc3)cc2)C1 (configuration not stated) | ? | ? | -36% | -14% | ? | -26
CCc1cccc(CC)c1NC(=O)/C(C#N)=C/c1ccccc1C(F)(F)F | 1 | . | -95% | 13µM* | ? | 5
SMILES | D3 antag | ATXN viability | HepG2 viability | TGFb inhibitor | ATXN2 expr inh | DRD3 agonist
Cc1ccc(OCCN2CCN(C(=O)CCC(=O)Nc3nnc(CC(C)C)s3)CC2)cc1 | 10 | i | -80% | 11µM* | -17% | 72*
COc1ccc(C(=O)NCc2nnc(SC)n2-c2ccccc2C)c(OC)c1OC | . | i | . | . | . | .
Cc1cc2c(F)c(Oc3ncnn4cc(OC[C@@H](C)O)c(C)c34)ccc2[nH]1 | . | . | . | . | 51% | .
CCC(C)N(CC(=O)Nc1cccc(C)c1C)C(=O)CCl (configuration not stated) | -7 | . | -49% | 22µM* | 3µM* | 3
Cc1ccc(-c2cc(C(=O)N/N=C/c3c[nH]c4ccccc34)[nH]n2)cc1 | 14 | i | -59% | ? | -10% | 6
O=C(O)Cn1cc(CN2CCOCC2)c2ccccc21 | 0 | ? | 5% | 10% | . | 1
Cc1ccccc1Cn1c(C)c(C(=O)NCc2cccc(Cl)c2)sc1=O | -53* | i | -8% | -18% | ? | -4
CCc1ccc(C(=O)c2cn(Cc3ccc(F)cc3)c3cc(OC)c(OC)cc3c2=O)cc1 | . | 14µM* | -13% | ? | ? | 3
COCCCn1c(-c2ccc(S(=O)(=O)N3CCOCC3)cc2)csc1=Nc1ccccc1 | 43 | ? | 0% | -3% | 32µM* | 4
CCN1CCN(Cc2ccc(OC)c(OCc3ccccc3)c2)CC1 | ? | i | 1% | -2% | -3% | -8
CN1CCC(=C2c3ccccc3CC(=O)c3sccc32)CC1 | -98* | i | -33% | 1% | -1% | -21
O=Cc1c(Sc2ccccn2)nc2ccccn2c1=O | -52* | i | -9% | -13% | 36% | 3
O=C(CCN1C(=O)COc2ccccc21)NCCCN1CCc2ccccc2C1 | -93* | i | -14% | -23% | -9% | -26
COc1ccc(CCNC(=O)CSc2nnc3ccccn23)cc1 | -4 | i | 3% | 0.45µM* | 7% | -17
COC(=O)c1ccc(Cn2c(C)c(C(=O)NCc3ccc(C#N)cc3)sc2=O)o1 | -18 | i | 0% | -10% | -10% | -1
CN(C)C(=O)COC(=O)c1ccccc1OCC(=O)Nc1ccc(Br)cc1 | . | . | -5% | 4% | . | .
NC(=O)C1CCN(C2=C(NS(=O)(=O)c3ccc(Cl)cc3)C(=O)c3ccccc3C2=O)CC1 | -16 | ? | -110% | 11µM* | . | -8
CN(C)CCCOc1ccc2c(c1)Sc1ccccc1CC2=O | ? | i | 3% | -1% | -5% | -47
